# FLuc inh: blocks purified firefly luciferase enzyme activity. P08659. purified P. pyralis luciferase, luminescence, biochemical. Potency, µM (series often up to 115 µM), actives largely listed as inhibitors. 76,000 compounds, 2.5% hits; also: nearly all actives have a fitted effect of over 65% in size
#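 Purified 10nM P. pyralis luciferase with 10uM D-luciferin and 10uM ATP in 50mM Tris acetate pH 7.5, 10mM Mg acetate, 0.01% Tween-20, 0.05% BSA. qHTS titration; luminescence read by CCD imager.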
# HEK293 viab: counter-screen for SNCA expression inhibitors: cell viability; HEK-293-SNCA-luc viability, GF-AFC fluorescence, 24 h; Potency, µM (doses to about 57.1 µM), hits mostly cytotoxic; 150,000 compounds, 0.12% hits; also: nearly all actives have a fitted effect of over 30% in size
#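 HEK-293-SNCA-luc cells (1500/well) plated 24 h, then exposed 24 h to a dilution series; GF-AFC added 30 min at 37C, fluorescence 405/540 nm; normalised to medium-only and DMSO wells, Hill fit.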
# NPR1 antag: human Npr1 receptor antagonism; P16066; HEK293 hNpr1 GloSensor cGMP, ANP-stimulated luminescence; Potency, µM (top dose mostly 46.3 µM), actives largely listed as inhibitors; 76,000 compounds, 1.6% hits; AID 1347048; calls by dose curve; also: nearly all actives have a fitted effect of over 60% in size
#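 HEK293 cells stably expressing human Npr1 and cGMP GloSensor pGS-40F, loaded 2 h with 2% GloSensor reagent, given compound 30 min at room temperature. Luminescence read before and 20 min after 0.1 nM hNppA.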
# SNCA expr inhib: reduces expression of the alpha-synuclein gene | Potency, µM (titrated, usually from 57.2 µM), usual class: inhibitors | HEK-293 SNCA-luciferase knock-in, luminescence, 24 h | 140,000 compounds, 0.17% hits; also: nearly all actives have a fitted effect of over 45% in size
# HEK cytotox: cytotoxic compounds in HEK 293 cells | HEK 293 viability, ATP luminescence (CellTiter-Glo), 48-72 h | Potency, µM (highest dose often 115 µM), actives largely listed as inhibitors | 94,000 compounds, 6.6% hits | AID 1345083; also: nearly all actives have a fitted effect of over 60% in size
#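 Pintool-delivered compounds were incubated with HEK 293 cells (250 cells/well) at 37 degree Celsius for 48 or 72 hr. ATP-dependent luminescence (CellTiter-Glo) then reported remaining viable cells.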
# NIH3T3 tox: kills NIH 3T3 cells | Potency, µM (titrated, usually from 96.7 µM), usual class: inhibitors | AID 1345082 | 94,000 compounds, 4.3% hits | NIH 3T3 viability, CellTiter-Glo ATP luminescence, 48-72 h; also: nearly all actives have a fitted effect of over 55% in size
#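 ATP-dependent luminescence (CellTiter-Glo) served as the viability signal for NIH 3T3 cells treated with compound for 48 or 72 hr at 37 °C.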
# A number is an active result; . = inactive; ? = inconclusive; / = not tested or not shown; [ ] = dose if it differs, or a comment. Compounds with a hit are over-represented: about 7.4% of the library has one in this group of screens. Unless noted, calls follow the shape of the dose curve; as a rule, active = well fitted curve in the direction sought with a large enough effect; inconclusive = small, poorly fitted or top-dose-only effect, or another doubt; inactive = no such curve, though single readings can be large; an effect the other way counts as inactive or inconclusive.
SMILES,FLuc inh,HEK293 viab,NPR1 antag,SNCA expr inhib,HEK cytotox,NIH3T3 tox
O=C(C1CCCC1)N1CCc2nc(-c3ccc(Cl)cc3)nc(-c3ccccc3)c2C1,?,.,.,.,18µM,?
CC(=O)Nc1cccc(C(=O)NC2CCCN(c3cc(-c4ccc(Cl)cc4)[nH]n3)C2)c1 (stereo not given),32µM,.,.,.,45µM,?
O=C(Nc1ccccc1F)NC1CCN(Cc2cccc(-c3ccc(F)c(F)c3)c2)CC1,/,/,/,/,?,11µM
O=C(Nc1ccc(O)c(-c2nc3ccccc3o2)c1)c1ccc(Br)cc1,/,?,/,.,/,/
Cc1ccc(S(=O)(=O)NC[C@H]2O[C@H](Cc3cc(COc4ccccc4)on3)CC[C@@H]2O)cc1,.,.,.,.,?,?
COc1cccc(C(=O)Nc2ccc3nc(SCc4ccc(C)cc4)sc3c2)c1,/,.,/,.,/,/
Cn1nc(C2CC2)cc1NC(=O)c1cccc(Br)c1,/,.,/,.,?,.
c1ccc(CN2CCC[C@H]2c2nc(-c3ccnc(N4CCOCC4)c3)no2)cc1,.,.,.,.,89µM,?
CNC(=O)COC(=O)N1CCC(CCc2ccc(Cl)cc2)CC1,/,.,/,/,/,/
C[S+](=O)([O-])N1CCN(C(=O)c2cccc(-c3ccccn3)c2)CC1,/,.[12.5 µM],/,.,.,.
O=C(NC1CCN(Cc2ccc(-c3ccsc3)cc2)C1)c1ccncc1 (stereo not given),/,.,/,.,39.8µM,?
Cc1ccc(NC(=O)Cn2c(N3CCC(C)CC3)nc(C)cc2=O)c(C)c1,.,.,.,.,?,?
COc1ccccc1CN1CCNc2cnc(-c3ccccc3)cc2C1,.,.,.,.,79µM,?
Cc1sc2ccn(C)c(=O)c2c1C(=O)N1CCN(c2ccc(Cl)cc2)CC1,.,.,.,.,79µM,.
Oc1cccc(-c2cc3c(cn2)NCCN(Cc2ccccc2)C3)c1,.,.,.,.,?,?
Cc1ccc(-c2noc([C@@H]3C[C@@H](O)CN3Cc3cccnc3)n2)cc1F,?,.,?,.,63µM,?
Cc1ccc(C(=O)N2CCN(Cc3ccccc3-c3ccc(C)c(Cl)c3)CC2)cc1,/,.[12.5 µM],/,.,40µM,?
COc1ccccc1C(=O)NC1CCN(Cc2cccc(-c3ccc(F)c(F)c3)c2)CC1,/,.,/,?,?,?
COc1ncc(CN2CCc3c(n(Cc4cccnc4)n(-c4ccccc4)c3=O)C2)cn1,.,.,.,.,.,?
Cc1nn(-c2ccccc2)c2c1C(C(C)C)N(C1CCN(C(=O)N(C)C)CC1)C2=O (stereo not given),/,/,/,/,45µM,?
COc1cccc(NC(=O)Cn2nc3n(c2=O)CCCC3)c1,.,.,.,.,.,.
O=C(NC1CCN(c2ccccc2)C1=O)c1cccc(Cl)c1 (stereo not given),.,.,.,.,.,.
CC(C)c1nc2c(c(-c3ccc(Cl)cc3)n1)CCN(Cc1ccsc1)CC2,/,.,/,?,44.7µM,?
O=C(Cc1c[nH]c2ncc(-c3cccc(OC(F)(F)F)c3)cc12)NCc1cccnc1,?,.,?,.,70.8µM,44.7µM
CCC1(C(=O)O)CCCN(Cc2ccccc2)C1 (stereo not given),.,.,.,.,.,.
SMILES,FLuc inh,HEK293 viab,NPR1 antag,SNCA expr inhib,HEK cytotox,NIH3T3 tox
COc1ccc(-c2cc(N3CCN(C(=O)Cc4ccc(F)cc4)CC3)n[nH]2)cc1,.,.,.,.,.,.
Cc1noc2c(NCCN(C)C)cc(-c3ccc(F)cc3)nc12,.,.,.,.,?,40µM
COc1ccccc1CNC(=O)C1CCN(c2nccc(Nc3ccccc3F)n2)CC1,/,.[12.5 µM],/,.,?,?
COCCNC(=O)C[C@@H]1C[C@@H](C(C)C)[C@H](CNS(=O)(=O)c2ccccc2)C=C1C,.,.,.,.,.,112µM
COCC1CN(C2CCC2)CC12CCN(C(=O)c1ccccc1Cl)CC2 (stereo not given),.,.,.,.,79.4µM,?
Fc1ccc(C2Cn3nnc(-c4nc(-c5ccc6c(c5)OCO6)no4)c3CO2)cc1 (stereo not given),.,.,.,.,.,.
O=C(NC1CC1)C1CCN(c2cnn(Cc3ccccc3)c(=O)c2)C1 (stereo not given),.,.,.,.,.,.
O=C(CN1C(=O)C(c2ccccc2)=NC12CCCC2)Nc1ccc(C(F)(F)F)cc1,.,.[12.5 µM],?,?,45µM,?
O=C1CC2(CCN(C(=O)C3CCN(C(=O)c4ccc(F)cc4)CC3)CC2)Oc2ccccc2N1,/,.,/,.,?,.
O=C(c1cccs1)N1CCC(n2cc(-c3nc(-c4ccccc4)no3)nn2)CC1,.,.,?,.,35.5µM,?
CC(NC(=O)c1cccc2c1CCN2C(=O)Nc1ccc(F)cc1)c1ccccn1 (stereo not given),0.794µM,.,11.2µM,.,?,?
Cc1nc2cccnc2n1CC1CCCN(S(=O)(=O)c2cccc(F)c2)C1 (stereo not given),.,.,.,.,35.5µM,?
CCCCN(C)C(=O)c1csc(N2CCN(c3ccccc3)CC2)n1,.,.,?,.,35.5µM,?
COC1C(=O)N(c2cccc(F)c2)C12CCN(S(=O)(=O)Cc1ccccc1F)CC2 (stereo not given),.,.,.,.,39.8µM,.
COc1cc(NC(=O)CCC2CCCN(Cc3nc(C(C)C)cs3)C2)cc(OC)c1 (stereo not given),.,.,.,.,?,?
CCC/C=C/C(=O)O[C@H]1CC(C)(C)CC2[C@@]13[C@H](O)C[C@]1(C)[C@@]2(CCC2[C@@]4(C)CC[C@H](O[C@@H]5O[C@H](C(=O)O)[C@@H](O)[C@H](O[C@@H]6O[C@H](CO)[C@H](O)[C@H](O)[C@H]6O[C@@H]6O[C@@H](C)[C@H](O)[C@@H](O)[C@H]6O[C@@H]6OC[C@](O)(CO)[C@H]6O)[C@H]5O[C@@H]5O[C@H](CO)[C@H](O)[C@H](O)[C@H]5O)C(C)(C)C4CC[C@]21C)O[C@H]3O (stereo not given in full),/,.[12.5 µM],/,/,/,/
O=C(NCCCc1ccccc1)c1cc2n(n1)CC(c1ccc3c(c1)OCO3)OC2 (stereo not given),.,.,.,.,?,28µM
Cc1ccc(CNC(=O)c2noc(-c3ccc4c(c3)OCO4)n2)cc1,?,.,.,.,?,.
CNC(=O)CCn1ncc2cc(OCc3ccccc3-c3ccc(F)cc3OC)ccc21,?,.,?,.,?,?
COCc1nc(-c2ccc(OC3CCN(C(=O)NCc4ccc(F)cc4)C3)cc2)no1 (stereo not given),.,.,?,.,?,?
CCC1Oc2ccc(NC(=O)c3ccc(F)cc3F)cc2CN(Cc2ccc3c(c2)OCO3)C1=O (stereo not given),.,.,.,.,?,.
Cc1cc(C)cc(-c2ccc(CN3CCCC(NC(=O)Cc4ccccn4)C3)cc2)c1 (stereo not given),/,.,/,.,?,35.5µM
COCCNC(=O)c1nc(-c2ccc(Cl)cc2)c2ccccn12,.,.,.,.,?,79.4µM
